Measured values as given in PubChem BioAssay (NCI).
This is part of a sample that, as a whole, favours compounds with a hit. Of some 79,000 tested, about 15% had one in any assay. Activity calls are given as the source filed them. No stated cut-off is given here; in the data, active means growth inhibition above about 70%; inactive means the rest.

Assays:
[1] = NCI Yeast Anticancer Drug Screen. Data for the rad50 strain (AID 155);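 further: 0% = growth of vehicle-only cultures of the same strain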; details: S. cerevisiae rad50 strain growth inhibition, active compounds read high
Procedure, shortened: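 Compounds were tested on a yeast strain with an engineered DNA damage repair alteration; the reported value is growth inhibition normalised to vehicle treatment.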

[2] = NCI Yeast Anticancer Drug Screen. Data for the mec2-1 strain (AID 157); details: S. cerevisiae mec2-1 strain, active compounds read high
Procedure, shortened: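 Mutant yeast (mec2-1) grown with compound; growth inhibition relative to vehicle control reported.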

[3] = NCI Yeast Anticancer Drug Screen. Data for the sgs1 mgt1 strain (AID 161);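 further: 0% = growth of cultures given vehicle only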; details: S. cerevisiae sgs1 mgt1 strain, active compounds read high
Procedure, shortened: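 Growth of a repair-deficient yeast mutant was monitored after compound treatment and expressed as inhibition relative to vehicle-treated cultures.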

[4] = NCI Yeast Anticancer Drug Screen. Data for the cln2 rad14 strain (AID 165);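 further: 0% = growth equal to vehicle treated cultures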; details: S. cerevisiae cln2 rad14 strain, active compounds read high
Procedure, shortened: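 Readout is yeast growth inhibition versus vehicle-treated controls, using a strain with cln2 and rad14 alterations exposed to compound.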

[5] = NCI Yeast Anticancer Drug Screen. Data for the bub3 strain (AID 167); details: S. cerevisiae bub3 mutant strain, active compounds read high
Procedure, shortened: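 Growth of a checkpoint-deficient yeast mutant is measured after compound exposure. Values represent inhibition relative to vehicle.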

[6] = NCI Yeast Anticancer Drug Screen. Data for the mlh1 rad18 strain (AID 175); details: S. cerevisiae mlh1 rad18 strain growth inhibition, active compounds read high
Procedure, shortened: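 Genetically defined yeast (DNA repair-deficient) exposed to compounds; growth inhibition determined relative to vehicle.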

[7] = at 5.0 µM (retest, dose inferred, filed as 0.5)
[8] = at 50.0 µM (retest, dose inferred, filed as 5.0)

Measured: growth inhibition

Cc1cc(NCCO)nc2c1ccc1ccccc12
inactive: [1]; [7] 5% | [1]; [8] 9% | [1]; at 50.0 µM 53.9% | [2]; [7] 3% | [2]; [8] -2% | [2]; at 50.0 µM 35.6% | [3]; [7] 3% | [3]; [8] 16% | [3]; at 50.0 µM 46% | [4]; [7] -2% | [4]; [8] 23% | [4]; at 50.0 µM 16.6% | [5]; [7] -3% | [5]; [8] 16% | [5]; at 50.0 µM 19% | [6]; [7] 2% | [6]; [8] 28% | [6]; at 50.0 µM 61.2%

O=C(OCc1ccccc1)N1N=NC2C1C1CC(OCc3ccccc3)(OCc3ccccc3)C2O1 (configuration not stated)
inactive: [1]; [7] 18% | [1]; [8] 18% | [1]; at 50.0 µM 40.1% | [2]; [7] 2% | [2]; [8] 2% | [2]; at 50.0 µM -21.9% | [3]; [7] 18% | [3]; [8] 18% | [3]; at 50.0 µM -10.7% | [4]; [7] 4% | [4]; [8] 4% | [4]; at 50.0 µM 13.2% | [5]; [7] 6% | [5]; [8] 6% | [5]; at 50.0 µM 18% | [6]; [7] 18% | [6]; [8] 18% | [6]; at 50.0 µM -22.2%

COc1cccc(C2c3cc4c(cc3OC(O)C2C)OCO4)c1O (configuration not stated)
inactive: [1]; [7] -10% | [1]; [8] 8% | [1]; at 50.0 µM 13.6% | [2]; [7] -5% | [2]; [8] 23% | [2]; at 50.0 µM 11.5% | [3]; [7] 1% | [3]; [8] 24% | [3]; at 50.0 µM -6.55% | [4]; [7] 7% | [4]; [8] 4% | [4]; at 50.0 µM 12.6% | [5]; [7] -4% | [5]; [8] 27% | [5]; at 50.0 µM 34.1% | [6]; [7] -7% | [6]; [8] 30% | [6]; at 50.0 µM 58%

CCCCCC/C=C1\CCC(CN2CCOCC2)C1=O (configuration not stated)
inactive: [1]; [7] 53% | [2]; [7] 23% | [2]; at 50.0 µM 52% | [3]; [7] 16% | [4]; [7] 25% | [4]; at 50.0 µM 63% | [5]; [7] 48% | [6]; [7] 59%
active: [1]; [8] 96% | [1]; at 50.0 µM 81.7% | [2]; [8] 97% | [3]; [8] 96% | [3]; at 50.0 µM 79.7% | [4]; [8] 79% | [5]; [8] 98% | [5]; at 50.0 µM 82.5% | [6]; [8] 97% | [6]; at 50.0 µM 74.8%

COc1ccc(-c2cc(-c3ccc4c(c3)CC(C)O4)nc(N)n2)cc1 (configuration not stated)
active: [1]; at 50.0 µM 90.8% | [2]; at 50.0 µM 90.8% | [3]; at 50.0 µM 91.2% | [4]; at 50.0 µM 86.5% | [5]; at 50.0 µM 88.7% | [6]; at 50.0 µM 88.7%
inactive: [1]; [7] 20% | [1]; [8] 1% | [2]; [7] 0% | [2]; [8] -14% | [3]; [7] 20% | [3]; [8] 3% | [4]; [7] 19% | [4]; [8] 15% | [5]; [7] 19% | [5]; [8] 15% | [6]; [7] -16% | [6]; [8] -19%

Cc1cccc(NC(=O)c2cc3cc(N=Nc4ccccc4Cl)ccc3oc2=O)c1
inactive: [1]; [7] 6% | [1]; [8] 6% | [2]; [7] -2% | [2]; [8] -2% | [3]; [7] 22% | [3]; [8] 22% | [4]; [7] 3% | [4]; [8] 3% | [4]; at 50.0 µM 35% | [5]; [7] 6% | [5]; [8] 6% | [6]; [7] 7% | [6]; [8] 7%
active: [1]; at 50.0 µM 78.5% | [2]; at 50.0 µM 70% | [3]; at 50.0 µM 75.4% | [5]; at 50.0 µM 78.3% | [6]; at 50.0 µM 70.7%

Cc1c2c(c(C)c3c1OC(C)(C)CC3)OC(C)(C)CC2
inactive: [1]; [7] -10% | [1]; [8] -4% | [1]; at 50.0 µM 34.6% | [2]; [7] -13% | [2]; [8] -7% | [3]; [7] -14% | [3]; [8] 8% | [3]; at 50.0 µM 62.2% | [4]; [7] -6% | [4]; [8] 0% | [4]; at 50.0 µM 46.5% | [5]; [7] -5% | [5]; [8] -5% | [5]; at 50.0 µM 11.2% | [6]; [7] -13% | [6]; [8] -7%
active: [2]; at 50.0 µM 77.2% | [6]; at 50.0 µM 98.2%

O=C(O)c1ccccc1-c1ccccc1C(=O)Nc1ccc2c(c1)Cc1cc(F)ccc1-2
inactive: [1]; [7] 22% | [2]; [7] -3% | [3]; [7] -8% | [4]; [7] -19% | [5]; [7] -27% | [6]; [7] -2%
active: [1]; [8] 97% | [1]; at 50.0 µM 94.1% | [2]; [8] 97% | [2]; at 50.0 µM 97.5% | [3]; [8] 95% | [3]; at 50.0 µM 97.9% | [4]; [8] 96% | [4]; at 50.0 µM 96.8% | [5]; [8] 92% | [5]; at 50.0 µM 97.8% | [6]; [8] 97% | [6]; at 50.0 µM 97.2%

C=C1C(=O)OC(C)(C)C1c1ccc(Cl)c(Cl)c1 (configuration not stated)
active: [1]; [8] 99% | [1]; at 50.0 µM 99.5% | [2]; [8] 99% | [2]; at 50.0 µM 99.8% | [3]; [8] 99% | [3]; at 50.0 µM 99.8% | [4]; [8] 97% | [4]; at 50.0 µM 99.2% | [5]; [8] 99% | [5]; at 50.0 µM 99.5% | [6]; [8] 98% | [6]; at 50.0 µM 99.7%
inactive: [1]; [7] 25% | [2]; [7] 35% | [3]; [7] 39% | [4]; [7] 18% | [5]; [7] 37% | [6]; [7] 38%
